# Experimental data published in the supplement of paper PMC6555819.
# What was measured:
# Assay in all cases: PBM binding z-score (relative to random genomic background probes); higher = stronger binding; sequences stand for … in GC…GCGATTGACAGCGTAGAATGAAGG
# [1] = tested on: FXR:RXRa (NR concentration 270 nM, RXRa partner concentration 90 nM)
# Method in brief: (§1)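 Probes were double-stranded and carried 34-nt variable regions with direct-repeat seeds, single-nucleotide variants, half-site ablations and random human genomic background sequences, printed on custom Agilent 4×180K protein-binding microarrays. Arrays were incubated 1 h with ligand-free nuclear receptor dimers in PBS pH 7.4, 2% milk, 0.02% Triton X-100, 1 mM DTT, 0.2 mg/mL BSA and 0.4 mg/ml salmon testes DNA. Antibodies against each partner (one per run) detected binding, and scanned fluorescence was regression-normalized. Binding z-scores use the random background probes as reference.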
# [2] = tested on: LXRa:RXRa (NR concentration 270 nM, RXRa partner concentration 90 nM)
# Method in brief: as §1
# [3] = tested on: LXRa homodimer (NR concentration 270 nM)
# Method in brief: as §1
# [4] = tested on: LXRb:RXRa (NR concentration 270 nM, RXRa partner concentration 90 nM)
# Method in brief: as §1
# [5] = tested on: LXRb homodimer (NR concentration 270 nM)
# Method in brief: as §1
# [6] = tested on: PPARa:RXRa (NR concentration 270 nM, RXRa partner concentration 90 nM)
# Method in brief: as §1
# [7] = tested on: PPARg:RXRa (NR concentration 180 nM, RXRa partner concentration 90 nM)
# Method in brief: as §1
# [8] = tested on: PPARg:RXRa 270nM:90nM, anti-RXR (NR concentration 270 nM, RXRa partner concentration 90 nM)
# Method in brief: as §1
# [9] = tested on: PPARg:RXRa 30nM:10nM, anti-RXR (NR concentration 30 nM, RXRa partner concentration 10 nM)
# Method in brief: as §1
# [10] = tested on: PPARg:RXRa 90nM:30nM, anti-RXR (NR concentration 90 nM, RXRa partner concentration 30 nM)
# Method in brief: as §1
# [11] = tested on: PPARg:RXRa DBDmut IVT, anti-RXR (DBD mutation: RXRa K156A/R161A, NR concentration 270 nM, RXRa partner concentration 90 nM)
# Method in brief: as §1
# [12] = tested on: PPARg:RXRa IVT, anti-PPARg (NR concentration 270 nM, RXRa partner concentration 90 nM)
# Method in brief: as §1
# [13] = tested on: PPARg DBDmut:RXRa IVT, anti-PPARg (DBD mutation: PPARg1 K132A/R137A, NR concentration 270 nM, RXRa partner concentration 90 nM)
# Method in brief: as §1
# [14] = tested on: PPARg DBDmut IVT, anti-PPARg (DBD mutation: PPARg1 K132A/R137A, NR concentration 270 nM)
# Method in brief: as §1
# [15] = tested on: PPARg homodimer (NR concentration 180 nM)
# Method in brief: as §1
# [16] = tested on: PXR:RXRa (NR concentration 270 nM, RXRa partner concentration 90 nM)
# Method in brief: as §1
# [17] = tested on: PXR homodimer (NR concentration 270 nM)
# Method in brief: as §1
# [18] = tested on: RARa:RXR (NR concentration 270 nM, RXRa partner concentration 90 nM)
# Method in brief: as §1
# [19] = tested on: RARa homodimer (NR concentration 270 nM)
# Method in brief: as §1
# [20] = tested on: RARb:RXRa (NR concentration 270 nM, RXRa partner concentration 90 nM)
# Method in brief: as §1
Sequence,PBM binding z-score [1],PBM binding z-score [2],PBM binding z-score [3],PBM binding z-score [4],PBM binding z-score [5],PBM binding z-score [6],PBM binding z-score [7],PBM binding z-score [8],PBM binding z-score [9],PBM binding z-score [10],PBM binding z-score [11],PBM binding z-score [12],PBM binding z-score [13],PBM binding z-score [14],PBM binding z-score [15],PBM binding z-score [16],PBM binding z-score [17],PBM binding z-score [18],PBM binding z-score [19],PBM binding z-score [20]
CCTAGCAGGCAAATCTGGGTCACTCAAGGCTTGA,0.679,1.35,-0.33,0.851,-0.654,3.07,2.26,2.58,0.128,1.8,4.27,5.25,-0.619,-1.06,0.358,0.746,-0.354,0.989,-0.416,1.16
GCCATTAGTTGAAAGGGCAACCGAATGATTCTCG,0.121,0.648,0.0731,0.887,-0.56,2.25,2.41,4.11,1.8,3.93,0.352,0.947,0.187,-0.306,0.971,0.706,0.067,1.4,-0.15,2.21
TCTAGTTGGTTAAAGGTCACACACTCGAAATGCG,5.51,5.54,4.45,5.47,2.22,6.63,9.55,8.64,8.96,9.31,3.15,5.25,1.74,2.83,4.61,5.24,1.86,6.06,4.25,4.77
ACTTACGGGTCAATGAGGTTATAGCACGCGTATA,5.51,4.96,0.962,4.08,1.04,5.25,4.45,4.61,2.44,3.5,3.32,3.66,1.87,1.58,1.79,4.89,2.68,4.53,1.1,3.86
CCTTACAGGTCACTGACAGGTTATAGCATTTGGA,6.15,4.93,2.19,3.88,0.942,5.23,4.78,4.44,2.1,3.27,4.62,4.34,1.33,1.38,3.27,3.86,0.606,4.73,2.15,4.67
CCAGACAGGTGAAAGGTAACTCAATCTGGTACGC,0.545,0.735,-0.0709,1.09,-0.161,3.43,5.5,6.13,3.94,5.99,2.13,2.83,-0.064,-0.205,1.32,1.09,0.164,2.31,0.578,1.11
TAGCCTCGGTCATGCGGGCCAGTATAGTGTCGGC,0.522,0.28,-0.0554,-0.734,-0.472,-0.0733,-0.325,-0.494,-0.587,-0.372,-0.364,0.336,-0.318,-0.413,-0.406,-0.524,-0.81,-0.296,-0.888,2.36
